Data: PubChem BioAssay (NCATS)
“And” between values parts separate entries of the source, which are not always exact repeats. Identical values can stand only once. Records with an inconclusive call do not appear. The source made the active and inactive calls. Unless noted, calls come from the whole dose curve; as a rule, active = well fitted curve in the direction sought with a large enough effect; inconclusive = small, poorly fitted or top-dose-only effect, or another doubt; inactive = no such curve, though single readings can be large; an effect the other way counts as inactive or inconclusive.

Legend:
[1] = target: Glucocorticoid receptor (Homo sapiens) (UniProt P04150); experiment: qHTS assay for small molecule agonists of glucocorticoid receptor signaling (AID 588532; active = well fitted curve in the direction sought with a large enough effect in the signal ratio, with a control signal flat; the % refers to the signal ratio;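 note: 100% = dexamethasone at 0.1 µM and 0% = DMSO only wells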); details: HeLa MMTV-bla, beta-lactamase ratio, agonist, 18 h; stronger effect = higher value; percent of dexamethasone control, DMSO zero
In short: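 MMTV-bla HeLa, beta-lactamase reporter; medium with 1% charcoal/dextran-stripped FBS; cpds up to 92 uM, 18 h, 37 C; CCF4 readout 460/530 nm; Hill fit → EC50, efficacy vs 0.1 uM dexamethasone = 100%.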

[2] = target: Glucocorticoid receptor (Homo sapiens) (UniProt P04150); experiment: qHTS assay for small molecule antagonists of glucocorticoid receptor signaling (AID 588533; active = well fitted inhibition curve with a large enough effect in the signal ratio, with a control signal flat, not every such curve was filed as active; the % refers to the signal ratio;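 note: cells stimulated with 2 nM dexamethasone as agonist; % is set by controls: 0 for no effect and ±100 for the full control effect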); details: HeLa MMTV-bla, GRE beta-lactamase ratio, antagonist mode, 18 h; series mostly up to 76.8 µM
In short: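 Antagonist-mode qHTS: compound titrations added to GRE-bla HeLa cells, then dexamethasone 2 nM final; 18 h, 37 C. CCF4 FRET fluorescence normalized to dexamethasone and DMSO; IC50 from Hill fit.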

[3] = qHTS assay for small molecule antagonists of peroxisome proliferator-activated receptor delta signaling (AID 588535); details: HEK293T PPARd-UAS-bla, beta-lactamase FRET ratio, 18 h; 460 nm channel;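 note: cells co-treated with a PPAR-delta agonist as stimulator during compound exposure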
In short: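 Compounds tested in titration on PPAR-delta-UAS-bla HEK293T cells grown in charcoal/dextran-stripped serum (2%); beta-lactamase activity read via CCF4 emission at 460 and 530 nm.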

[4] = target: Vitamin D3 receptor (Homo sapiens) (UniProt P11473); experiment: qHTS assay for small molecule agonists of vitamin D receptor signaling (AID 588543; calls by dose curve;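 note: 0% = DMSO basal and 100% = reference agonist control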); details: HEK293T VDR-UAS-bla, beta-lactamase ratio, 16 h; series mostly up to 76.8 µM
In short: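 Measured: β-lactamase reporter activity (CCF4, 405 nm excitation, 460/530 nm emission) in HEK293T VDR-UAS-bla cells after 16 h compound exposure at 37 °C. Normalization against 50 nM 1α,25-dihydroxyvitamin D3 and DMSO; Hill-fit EC50.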

[5] = qHTS assay for small molecule agonists of retinoid X receptor alpha signaling (AID 588544; calls by dose curve;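 for activation: 0% = DMSO basal wells and 100% = reference agonist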); details: HEK293T RXRa-UAS-bla, beta-lactamase reporter, 18 h; 530 nm emission
[6] = target: Retinoic acid receptor RXR-alpha (Homo sapiens) (UniProt P19793); experiment: as above; details: HEK293T RXRa-UAS-bla, beta-lactamase reporter, 18 h; series mostly up to 76.7 µM
[7] = target: Thyroid hormone receptor beta (Homo sapiens) (UniProt P10828); experiment: qHTS assay for small molecule agonists of thyroid hormone receptor beta signaling (AID 588545; calls by dose curve); details: TR-UAS-bla GripTite HEK 293, beta-lactamase ratio, agonist mode, 18 h; series mostly up to 76.7 µM
In short: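 Cells (2500/well) were seeded, incubated 4 hrs at 37 C, dosed with a compound series, incubated 18 hrs, loaded with CCF4 dye for 2 hrs at RT, then read for fluorescence. Data were scaled between DMSO (0%) and 10 nM T3 (100%).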

[8] = qHTS assay for small molecule antagonists of retinoid X receptor alpha signaling (AID 588546; active = well fitted inhibition curve with a large enough effect in the signal ratio, with a control signal flat, not every such curve was filed as active; the % refers to the signal ratio;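 note: cells stimulated with 9-cis-retinoic acid as agonist; % is set by controls: 0 for no effect and ±100 for the full control effect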); details: HEK293T RXRa-UAS-bla, beta-lactamase ratio, antagonist mode; measured here: W530 green channel, cytotoxicity proxy
In short: (§1)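 Beta-lactamase reporter inhibition, read as CCF4 fluorescence ratio (ex 405, em 460/530 nm) after 2 h at RT. HEK293T UAS-bla cells, 2500/well, were stimulated with 9-cis-RA at 500 or 100 nM final alongside test compound for 18 h at 37 C.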

[9] = target: Retinoic acid receptor RXR-alpha (Homo sapiens) (UniProt P19793); experiment: as above; details: HEK293T RXRa-UAS-bla, beta-lactamase ratio, antagonist mode
In short: as §1

[10] = qHTS assay for small molecule agonists of the antioxidant response element (ARE) signaling pathway (AID 651741; active = well fitted activation curve with a large enough effect in the signal ratio; the % refers to the signal ratio; note: potency is the fitted concentration of half-maximal effect; for activation: % of control where 0% means no effect); details: HepG2 ARE-bla reporter, beta-lactamase FRET ratio, 16 h; series mostly up to 96 µM
In short: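 Beta-lactamase reporter expression driven by the antioxidant response element in HepG2 cells was detected by fluorescence with LiveBLAzer B/G FRET substrate (2 h, room temperature) following 16 h compound treatment at 37 C.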

[11] = qHTS assay for small molecule activators of the p53 signaling pathway (AID 651743; active = well fitted activation curve with a large enough effect in the signal ratio, not every such curve was filed as active; the % refers to the signal ratio; note: % of control where 0% means no effect); details: HCT-116 p53RE-bla, beta-lactamase FRET ratio, 16 h; activation: stronger effect = higher value
In short: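 Here HCT-116 cells with an integrated p53-responsive beta-lactamase gene were incubated with compounds (16 hours, 37 C) after a 5-hour plating period; beta-lactamase activity was detected as fluorescence intensity via B/G FRET substrate.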

[12] = qHTS assay for environmental chemicals that activate the Aryl hydrocarbon Receptor (AhR) signaling pathway (AID 651777); details: 1A2-DRE human hepatoma cells, luciferase, 24 h; activation: stronger effect = higher value; note: % of control where 0% means no effect; nearly all actives have a fitted effect of over 15% in size
In short: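 Luminescence read-out: One-Glo added for 30 min at RT after 24 hr compound treatment (37 C, 5% CO2) of human hepatoma cells expressing a DRE/CYP1A2 promoter–luciferase reporter; increased signal indicates AhR activation.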

[13] = target: Peroxisome proliferator-activated receptor alpha (Homo sapiens) (UniProt Q07869); experiment: qHTS assay for small molecule agonists of the peroxisome proliferator-activated receptor alpha (PPARalpha) signaling pathway (AID 651778); details: PathHunter PPARalpha complementation, chemiluminescence, 6 h; max response: stronger effect = higher value; note: % of control where 0% means no effect
In short: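 Cells plated at 2,000/well and held overnight at 37 C, 5% CO2, then compound added by pin tool for 6 hr; after PathHunter detection reagent and 60 min at room temperature, chemiluminescence from enzyme complementation was read.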

[14] = qHTS assay for small molecule agonists of the antioxidant response element (ARE) signaling pathway measured by Nrf2-dependant transcriptional activity (AID 720636; active = well fitted curve in the direction sought with a large enough effect in the repeat runs; an effect the other way counts as inactive or inconclusive; note: % of control where 0% means no effect); details: ARE-luc HepG2, Nrf2 luciferase reporter, 16 h; series mostly up to 92.4 µM
In short: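 HepG2 ARE-luc reporter line, 1% dialyzed FBS; 6 hr attachment at 37 C, compound pinned in, 16 hr at 37 C/5% CO2; ONE-Glo, 30 min RT, luminescence read.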

[15] = qHTS assay for small molecule agonists of the antioxidant response element (ARE) signaling pathway measured by Nrf2-dependant transcriptional activity - cell viability counter screen (AID 720653; active = well fitted curve in the direction sought with a large enough effect in the repeat runs; an effect the other way counts as inactive or inconclusive; note: % is set by controls: 0 for no effect and ±100 for the full control effect); details: ARE-bla HepG2 viability, CellTiter-Glo ATP luminescence, 16 h; max response: stronger effect = lower value
In short: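 ARE-bla HepG2 cells (2,000/well) rested 5 hrs at 37C/5% CO2, then exposed to compounds in DMSO for 16 hrs. Viability was read in the same wells as intracellular ATP by luminescence, 30 min at room temperature after reagent addition.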

[16] = qHTS assay for cell viability of HEK293 cells (AID 743288); details: ATP luminescence (CellTiter-Glo), 18 h; max response: stronger effect = lower value; note: nearly all actives have a fitted effect of over 50% in size; note: potency is the fitted concentration of half-maximal effect
In short: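 HEK293, 18 h, 37 C, ATP luminescence. Cells at 2,000/well were allowed at least 5 h to settle before dosing; CellTiter-Glo developed 30 min at RT.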

[17] = qHTS assay for cell viability of the p53RE-bla HCT-116 cell line (AID 743292); details: p53RE-bla HCT-116 viability, ATP luminescence, 16 h; series mostly up to 95 µM; note: nearly all actives have a fitted effect of over 55% in size; note: potency is the fitted concentration of half-maximal effect
In short: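 Luminescent ATP quantitation (CellTiter-Glo) served as the viability read-out; reagent was added after 16 h compound exposure at 37 C and read after 30 min at room temperature. Cells: p53RE-bla HCT-116, 4,000 per well.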

[18] = target: Nuclear receptor subfamily 1 group I member 2 (Rattus norvegicus) (UniProt Q9R1A7); experiment: qHTS assay for small molecule activators of the rat pregnane X receptor (rPXR) signaling pathway (AID 651751; call rule not given here; note: 0% is about no effect); details: rPXR reporter cells, luciferase (One-Glo), 24 h
[19] = qHTS assay for small molecule activators of the human pregnane X receptor (PXR) signaling pathway (AID 720659; call rule not given here; note: 0% is about no effect); details: DPX-2 HepG2 CYP3A4-luciferase, 24 h; series mostly up to 92.3 µM
[20] = target: Vitamin D3 receptor (Homo sapiens) (UniProt P11473); experiment: qHTS assay for small molecule antagonists of vitamin D receptor signaling (AID 588541; calls by dose curve;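 note: receptor activated by calcitriol during compound treatment; % is set by controls: 0 for no effect and ±100 for the full control effect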); details: HEK293T VDR-UAS-bla, beta-lactamase ratio, antagonist mode; series mostly up to 76.7 µM
In short: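 VDR-UAS-bla HEK293T cells (2000/well, 2% charcoal-stripped FBS) were treated with titrated compounds plus 1-alpha,25-dihydroxyvitamin D3 (50 nM or 3 nM final) for 16 h at 37 C. CCF4 beta-lactamase fluorescence was read; Hill fits gave IC50.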

Chain of Nuclear receptor subfamily 1 group I member 2 (Rattus norvegicus) (Q9R1A7 whole entry, looked up): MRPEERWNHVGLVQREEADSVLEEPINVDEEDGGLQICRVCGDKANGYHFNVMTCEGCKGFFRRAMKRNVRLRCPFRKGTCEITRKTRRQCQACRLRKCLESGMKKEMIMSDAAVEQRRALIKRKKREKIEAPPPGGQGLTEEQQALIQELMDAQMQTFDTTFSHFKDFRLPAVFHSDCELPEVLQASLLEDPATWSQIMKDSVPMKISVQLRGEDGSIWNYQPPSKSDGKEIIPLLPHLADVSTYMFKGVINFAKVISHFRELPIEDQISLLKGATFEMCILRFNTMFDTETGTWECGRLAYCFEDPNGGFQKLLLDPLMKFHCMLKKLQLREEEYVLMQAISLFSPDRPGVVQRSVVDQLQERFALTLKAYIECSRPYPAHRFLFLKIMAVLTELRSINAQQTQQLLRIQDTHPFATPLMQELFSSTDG
Chain of Vitamin D3 receptor (Homo sapiens) (P11473 whole entry, looked up): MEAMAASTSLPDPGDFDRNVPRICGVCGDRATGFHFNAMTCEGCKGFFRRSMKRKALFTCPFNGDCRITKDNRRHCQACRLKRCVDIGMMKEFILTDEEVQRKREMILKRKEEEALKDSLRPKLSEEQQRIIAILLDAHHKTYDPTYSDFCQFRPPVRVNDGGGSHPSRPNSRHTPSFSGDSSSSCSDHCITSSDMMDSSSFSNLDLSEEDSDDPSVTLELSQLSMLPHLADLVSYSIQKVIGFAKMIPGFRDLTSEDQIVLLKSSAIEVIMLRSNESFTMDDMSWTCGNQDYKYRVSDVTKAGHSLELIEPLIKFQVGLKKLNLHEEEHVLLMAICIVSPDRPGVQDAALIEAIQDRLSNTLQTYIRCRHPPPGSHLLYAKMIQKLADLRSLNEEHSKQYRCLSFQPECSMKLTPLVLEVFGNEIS
Chain of Retinoic acid receptor RXR-alpha (Homo sapiens) (P19793 whole entry, looked up): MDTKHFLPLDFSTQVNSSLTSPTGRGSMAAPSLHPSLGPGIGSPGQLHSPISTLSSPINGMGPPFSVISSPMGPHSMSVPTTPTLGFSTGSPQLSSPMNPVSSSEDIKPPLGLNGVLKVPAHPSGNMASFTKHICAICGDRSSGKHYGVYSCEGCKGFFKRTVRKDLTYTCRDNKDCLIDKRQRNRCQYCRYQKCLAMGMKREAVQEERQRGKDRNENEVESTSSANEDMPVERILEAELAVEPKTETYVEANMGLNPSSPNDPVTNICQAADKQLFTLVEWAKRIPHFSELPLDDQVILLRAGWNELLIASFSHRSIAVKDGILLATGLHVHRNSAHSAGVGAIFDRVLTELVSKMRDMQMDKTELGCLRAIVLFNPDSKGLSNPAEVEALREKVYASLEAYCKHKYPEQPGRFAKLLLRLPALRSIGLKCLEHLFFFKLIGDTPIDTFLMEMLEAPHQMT
Chain of Peroxisome proliferator-activated receptor alpha (Homo sapiens) (Q07869 whole entry, looked up): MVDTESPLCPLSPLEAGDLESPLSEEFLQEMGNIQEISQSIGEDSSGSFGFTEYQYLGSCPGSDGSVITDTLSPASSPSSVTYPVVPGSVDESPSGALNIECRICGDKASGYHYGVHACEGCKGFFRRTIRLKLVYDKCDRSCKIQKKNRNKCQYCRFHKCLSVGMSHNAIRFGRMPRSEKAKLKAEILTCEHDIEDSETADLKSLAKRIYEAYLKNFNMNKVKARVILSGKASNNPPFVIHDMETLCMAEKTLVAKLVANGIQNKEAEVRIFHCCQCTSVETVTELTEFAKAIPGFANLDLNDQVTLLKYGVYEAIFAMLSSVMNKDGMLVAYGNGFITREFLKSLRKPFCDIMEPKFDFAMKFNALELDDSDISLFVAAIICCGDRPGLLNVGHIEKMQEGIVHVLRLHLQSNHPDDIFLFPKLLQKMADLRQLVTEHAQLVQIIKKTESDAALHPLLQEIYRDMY
Chain of Thyroid hormone receptor beta (Homo sapiens) (P10828 whole entry, looked up): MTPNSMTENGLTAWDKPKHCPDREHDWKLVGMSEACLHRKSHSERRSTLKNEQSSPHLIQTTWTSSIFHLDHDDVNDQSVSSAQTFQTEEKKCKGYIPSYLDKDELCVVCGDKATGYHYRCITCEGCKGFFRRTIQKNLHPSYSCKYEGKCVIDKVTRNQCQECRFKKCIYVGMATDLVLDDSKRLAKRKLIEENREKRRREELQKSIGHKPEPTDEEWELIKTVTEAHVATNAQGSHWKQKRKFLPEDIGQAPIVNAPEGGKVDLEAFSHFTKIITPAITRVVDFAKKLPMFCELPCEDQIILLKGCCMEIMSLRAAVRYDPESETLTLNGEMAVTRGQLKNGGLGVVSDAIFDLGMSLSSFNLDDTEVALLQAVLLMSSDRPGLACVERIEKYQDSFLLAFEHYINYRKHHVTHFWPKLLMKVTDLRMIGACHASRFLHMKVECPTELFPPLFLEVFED
Chain of Glucocorticoid receptor (Homo sapiens) (P04150 whole entry, looked up): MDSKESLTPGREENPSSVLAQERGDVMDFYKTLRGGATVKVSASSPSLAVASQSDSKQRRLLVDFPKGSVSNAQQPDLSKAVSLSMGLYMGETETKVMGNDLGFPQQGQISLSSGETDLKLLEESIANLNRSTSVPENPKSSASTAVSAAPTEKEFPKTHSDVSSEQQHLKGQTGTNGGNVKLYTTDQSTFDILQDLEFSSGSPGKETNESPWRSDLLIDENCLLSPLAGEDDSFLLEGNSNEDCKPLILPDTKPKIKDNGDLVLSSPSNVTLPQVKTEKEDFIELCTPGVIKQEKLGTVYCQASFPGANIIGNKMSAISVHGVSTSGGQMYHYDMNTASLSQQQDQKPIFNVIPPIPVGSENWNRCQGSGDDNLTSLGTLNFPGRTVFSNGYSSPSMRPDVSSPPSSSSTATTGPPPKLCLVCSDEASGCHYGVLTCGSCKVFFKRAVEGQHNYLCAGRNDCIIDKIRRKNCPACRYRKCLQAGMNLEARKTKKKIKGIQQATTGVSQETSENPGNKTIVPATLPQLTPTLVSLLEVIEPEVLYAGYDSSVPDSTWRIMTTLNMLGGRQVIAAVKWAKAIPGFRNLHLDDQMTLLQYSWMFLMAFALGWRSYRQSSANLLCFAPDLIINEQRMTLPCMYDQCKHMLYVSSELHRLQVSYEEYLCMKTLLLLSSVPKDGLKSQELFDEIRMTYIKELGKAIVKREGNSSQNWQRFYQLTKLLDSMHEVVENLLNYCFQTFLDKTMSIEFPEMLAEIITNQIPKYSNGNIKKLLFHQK

CC(C)Nc1nc(N)nc(Cl)n1
2.38% and -17.2%: max response [5]
2.88% and -10.4%: max response [3]
inactive: activation [1] -6.58% and -7.33% | Potency [2] | outcome [4] | Potency [6] | Potency [7] | max response [9] -9.99% and -17.3% | Potency [10] | activation [11] -1.43% and -0.514% | activation [12] 1.51% and -1.55% | max response [13] -0.394% and -2.37% | Potency [14] | max response [15] -6.9% and -10.3% | max response [16] -6.34% and -4.35% | Potency [17] | max response [18] 4.66% and -2.32% | outcome [19]
-2.6% and -6.07%: max response [8]

COC(=O)c1ccc(CNS(C)(=O)=O)cc1S(=O)(=O)NC(=O)Nc1nc(OC)cc(OC)n1
-12.9%: max response [8]
10.6%: max response [5]
inactive: activation [1] -4.55% | Potency [2] | Potency [20] | outcome [4] | Potency [6] | Potency [7] | max response [9] 13.2% | activation [11] -5.96% | activation [12] -2.23% | Potency [14] | max response [15] 12.1% | max response [16] 10.3% | max response [18] -5.5% | outcome [19]

CC[C@H](C)C1O[C@]2(C=C[C@@H]1C)C[C@@H]1C[C@@H](C/C=C(\C)[C@@H](O[C@H]3C[C@H](OC)[C@@H](O[C@H]4C[C@H](OC)[C@H](NC(C)=O)[C@H](C)O4)[C@H](C)O3)[C@@H](C)/C=C/C=C3\CO[C@@H]4[C@H](O)C(C)=C[C@@H](C(=O)O1)[C@]34O)O2 (some centres undefined)
active: Potency [16] 44.7 µM | Potency [17] 14.1 µM
inactive: activation [1] -14.6% | activation [12] -11.2% | max response [13] 6.61% | Potency [14] | outcome [19]

CCCCC(CC)CN1C(=O)C2C3C=CC(C3)C2C1=O (centres undefined)
inactive: activation [1] -12.6% | Potency [20] | outcome [4] | Potency [7] | max response [9] -2.63% | activation [11] -2.19% | activation [12] -3.03% | max response [13] 7.9% | Potency [14] | max response [15] 8.11% | max response [16] -5.32%
8.85%: max response [8]

Oc1ccc(Nc2ccccc2)cc1
inactive: activation [1] -7.61% | Potency [2] | outcome [4] | Potency [7] | activation [11] 16.3% | max response [13] -0.779% | Potency [14] | max response [15] -6.61% | max response [16] -10.5% | Potency [17] | max response [18] 0.0407% | outcome [19]
active: Potency [10] 24.3 µM

CCN(Cc1c(F)cccc1Cl)c1c([N+](=O)[O-])cc(C(F)(F)F)cc1[N+](=O)[O-]
-79%: max response [3]
inactive: outcome [4] | activation [11] 1.01% | activation [12] 0.127% | max response [13] -0.89% | Potency [14] | max response [15] -3.47% | Potency [17]

S=C([S-])NCCNC(=S)[S-].S=C([S-])NCCNC(=S)[S-].[Mn+2].[Zn+2]
inactive: outcome [4] | Potency [7] | activation [12] 0.587% | max response [13] -4.1% | max response [15] 17.6% | max response [18] -11.1%

CC1(C)C(=O)N(Br)C(=O)N1Cl
-10%: max response [5]
-9.45%: max response [8]
inactive: Potency [20] | outcome [4] | Potency [6] | Potency [7] | max response [9] -6.62% | activation [12] 1.28% | max response [13] -1.51% | Potency [14] | max response [15] -11.1% | Potency [17] | max response [18] 1.46%
